In ChEMBL document CHEMBL1157539, “Thousands of chemical starting points for antimalarial lead identification” (Nature, 2010):

test system: Plasmodium falciparum; assay: GSK_TCMDC: Inhibition of Plasmodium falciparum 3D7 in whole red blood cells, using parasite LDH activity as an index of growth. Test compounds present at 2uM; format: functional

Row | SMILES | Inhibition [%]
1 | COC(=O)c1cccc(CNCc2ccc(-c3ccc(-c4nc5cc(F)ccc5[nH]4)cc3)cc2)c1.O=C(O)C(F)(F)F | 100
2 | O=C(O)C(F)(F)F.c1ccc(CCNCc2ccc(-c3cccc(-c4nc5ccccc5[nH]4)c3)cc2)nc1 | 100
3 | Cc1cc(N[C@@H](Cc2ccccc2)C(=O)NCCc2ccccc2)nc(NCC2CCCCC2)n1.O=C(O)C(F)(F)F | 100
4 | Cc1ccc2[nH]c(-c3cc(-c4cccc(C#N)c4)cnc3N)nc2c1.O=C(O)C(F)(F)F | 100
5 | O=C(c1ccc(-c2ccc(-c3nc4ccccc4[nH]3)s2)cc1)N1CCCCC1CN1CCC(O)C1 (stereo not drawn) | 84
6 | COCc1cc(C)nc2sc(C(=O)Nc3cc(C(C)(C)C)ccc3O)c(N)c12 | 85
7 | Cn1c2c(c3ccccc31)CN(CCC1(c3ccc(Cl)c(Cl)c3)CN(C(=O)Cc3ccccc3)CCO1)CC2 (stereo not drawn) | 95
8 | O=C(Nc1ccc(OC2CCN(Cc3ccc(F)cc3)CC2)c(Cl)c1)c1ccsc1.O=C(O)C(F)(F)F | 94
9 | O=C(/C=C/c1ccc(Cl)c(Cl)c1)NCCCCN1CCCN(C(=O)Nc2ccc(Cl)c(Cl)c2)CC1 | 96
10 | CC(C)(C)c1ccc(CN2CCC(NC(=O)c3ccc(-c4cccc(C(F)(F)F)c4)s3)CC2)cc1.O=C(O)C(F)(F)F | 100
11 | CC(C)Nc1nc(NC2CCCCC2)nc(N2CCCCCCC2)n1 | 86
12 | Br.CC1(C)NC(N)=NC(=N)N1OCCCOc1ccc(N)cc1 | 96
13 | CC(C)NCc1cccc(-c2ccc(-c3nc4cc(C(F)(F)F)ccc4[nH]3)cc2)c1.O=C(O)C(F)(F)F | 99
